# Results published in PMC12820563, “FoxP3 forms a head-to-head dimer in vivo and stabilizes its multimerization on adjacent microsatellites”.
# Whole data set: some 16,000 sequences, median “rpm ratio (pull-down/input)” near 0.5, cut for the highest 2% near 5.5. The list comes from a sample in which the highest values are over-represented; it also holds similar and randomly drawn sequences.
# Target: T1, MBP-FoxP3dN (Mus musculus, UniProt Q99JB6 188-423)
# T1 sequence: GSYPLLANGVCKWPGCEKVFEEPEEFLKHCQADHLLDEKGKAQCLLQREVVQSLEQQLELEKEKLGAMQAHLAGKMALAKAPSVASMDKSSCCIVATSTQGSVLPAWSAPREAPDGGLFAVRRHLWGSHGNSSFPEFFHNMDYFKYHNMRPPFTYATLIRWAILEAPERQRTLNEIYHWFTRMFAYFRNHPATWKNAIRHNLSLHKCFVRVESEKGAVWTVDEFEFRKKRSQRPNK
# Assay: PD-seq (MBP pull-down with sequencing); 20 mM Tris-HCl pH 7.5, 100 mM NaCl, 1.5 mM MgCl2, 0.4 uM protein, 0.1 uM dsDNA library, 30 min, room temperature, amylose pull-down; high values mean tight binding
# Settings: protein: recombinant; tags: His6-MBP; chain copies: 2; dsDNA, one strand shown
# In short: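 Binding is reads-per-million enrichment of pull-down over input, with replicates pooled. It comes from 30 min room-temperature incubation in Tris pH 7.5 buffer with NaCl and MgCl2 of 0.4 µM His6-MBP-tagged, N-terminally truncated mouse FoxP3 or FoxP1 fragment from E. coli with 0.1 µM Klenow-filled degenerate double-stranded DNA library, followed by amylose resin capture, three washes and Illumina sequencing of the released DNA.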
row,Sequence,binding signal
1,GATGATTGTTCTCCCAGCTGATGAATTGTTTTATTCGAGTAAACAAATTTTCCTAATCTTTCTGTTCAAGCGCCATCTAC,1.66 RPM ratio (pull-down/input)
2,GATGATTGTTCTCCCAGCTGATGAATTTGTCATTTCGAGTAAACAAATTTTCCTAATCTTTCTGTTCAAGCGCCATCTAC,5.68 RPM ratio (pull-down/input)
3,GATGATTGTTCTCCCAGCTGATGAATTTGTGTAGTCGAGTAAACAAATTTTCCTAATCTTTCTGTTCAAGCGCCATCTAC,6.14 RPM ratio (pull-down/input)
4,GATGATTGTTCTCCCAGCTGATGAATTTCCCGCATCGAGTAAACAAATTTTCCTAATCTTTCTGTTCAAGCGCCATCTAC,0.913 RPM ratio (pull-down/input)
5,GATGATTGTTCTCCCAGCTGATGAATTTATTATTTCGAGTAAACAAATTTTCCTAATCTTTCTGTTCAAGCGCCATCTAC,5.57 RPM ratio (pull-down/input)
6,GATGATTGTTCTCCCAGCTGATGAATTGCAATCATCGAGTAAACAAATTTTCCTAATCTTTCTGTTCAAGCGCCATCTAC,2.79 RPM ratio (pull-down/input)
7,GATGATTGTTCTCCCAGCTGATGAATTACCACCCTCGAGTAAACAAATTTTCCTAATCTTTCTGTTCAAGCGCCATCTAC,0.312 RPM ratio (pull-down/input)
8,GATGATTGTTCTCCCAGCTGATGAATTTAGGGTATCGAGTAAACAAATTTTCCTAATCTTTCTGTTCAAGCGCCATCTAC,1.02 RPM ratio (pull-down/input)
9,GATGATTGTTCTCCCAGCTGATGAATTGCCTTTGTCGAGTAAACAAATTTTCCTAATCTTTCTGTTCAAGCGCCATCTAC,0.946 RPM ratio (pull-down/input)
10,GATGATTGTTCTCCCAGCTGATGAATTGTAAGTGTCGAGTAAACAAATTTTCCTAATCTTTCTGTTCAAGCGCCATCTAC,0.84 RPM ratio (pull-down/input)
11,GATGATTGTTCTCCCAGCTGATGAATTAAGTCCGTCGAGTAAACAAATTTTCCTAATCTTTCTGTTCAAGCGCCATCTAC,0.307 RPM ratio (pull-down/input)
12,GATGATTGTTCTCCCAGCTGATGAATTGACGTAGTCGAGTAAACAAATTTTCCTAATCTTTCTGTTCAAGCGCCATCTAC,0.381 RPM ratio (pull-down/input)
13,GATGATTGTTCTCCCAGCTGATGAATTACCAGGCTCGAGTAAACAAATTTTCCTAATCTTTCTGTTCAAGCGCCATCTAC,0.357 RPM ratio (pull-down/input)
14,GATGATTGTTCTCCCAGCTGATGAATTCTAGCTGTCGAGTAAACAAATTTTCCTAATCTTTCTGTTCAAGCGCCATCTAC,0.392 RPM ratio (pull-down/input)
15,GATGATTGTTCTCCCAGCTGATGAATTGCGCCTCTCGAGTAAACAAATTTTCCTAATCTTTCTGTTCAAGCGCCATCTAC,7.17 RPM ratio (pull-down/input)
16,GATGATTGTTCTCCCAGCTGATGAATTCTTCGATTCGAGTAAACAAATTTTCCTAATCTTTCTGTTCAAGCGCCATCTAC,0.253 RPM ratio (pull-down/input)
17,GATGATTGTTCTCCCAGCTGATGAATTATCATCGTCGAGTAAACAAATTTTCCTAATCTTTCTGTTCAAGCGCCATCTAC,0.418 RPM ratio (pull-down/input)

row,Sequence,binding signal
1,GATGATTGTTCTCCCAGCTGATGAATTCCGTCAATCGAGTAAACAAATTTTCCTAATCTTTCTGTTCAAGCGCCATCTAC,0.393 RPM ratio (pull-down/input)
2,GATGATTGTTCTCCCAGCTGATGAATTGCTGCATTCGAGTAAACAAATTTTCCTAATCTTTCTGTTCAAGCGCCATCTAC,6.8 RPM ratio (pull-down/input)
3,GATGATTGTTCTCCCAGCTGATGAATTGCAGACCTCGAGTAAACAAATTTTCCTAATCTTTCTGTTCAAGCGCCATCTAC,0.496 RPM ratio (pull-down/input)
4,GATGATTGTTCTCCCAGCTGATGAATTGCGTGTGTCGAGTAAACAAATTTTCCTAATCTTTCTGTTCAAGCGCCATCTAC,2.22 RPM ratio (pull-down/input)
5,GATGATTGTTCTCCCAGCTGATGAATTTGTAAAATCGAGTAAACAAATTTTCCTAATCTTTCTGTTCAAGCGCCATCTAC,0.357 RPM ratio (pull-down/input)
6,GATGATTGTTCTCCCAGCTGATGAATTGCAACCATCGAGTAAACAAATTTTCCTAATCTTTCTGTTCAAGCGCCATCTAC,4.48 RPM ratio (pull-down/input)
7,GATGATTGTTCTCCCAGCTGATGAATTTGTAATGTCGAGTAAACAAATTTTCCTAATCTTTCTGTTCAAGCGCCATCTAC,3.87 RPM ratio (pull-down/input)
8,GATGATTGTTCTCCCAGCTGATGAATTGAAAACATCGAGTAAACAAATTTTCCTAATCTTTCTGTTCAAGCGCCATCTAC,1.27 RPM ratio (pull-down/input)
9,GATGATTGTTCTCCCAGCTGATGAATTGCCCAAATCGAGTAAACAAATTTTCCTAATCTTTCTGTTCAAGCGCCATCTAC,0.385 RPM ratio (pull-down/input)
10,GATGATTGTTCTCCCAGCTGATGAATTTCGCATGTCGAGTAAACAAATTTTCCTAATCTTTCTGTTCAAGCGCCATCTAC,5.75 RPM ratio (pull-down/input)
11,GATGATTGTTCTCCCAGCTGATGAATTATTGCAGTCGAGTAAACAAATTTTCCTAATCTTTCTGTTCAAGCGCCATCTAC,1.18 RPM ratio (pull-down/input)
12,GATGATTGTTCTCCCAGCTGATGAATTTTGTATTTCGAGTAAACAAATTTTCCTAATCTTTCTGTTCAAGCGCCATCTAC,5.33 RPM ratio (pull-down/input)
13,GATGATTGTTCTCCCAGCTGATGAATTGCGACCGTCGAGTAAACAAATTTTCCTAATCTTTCTGTTCAAGCGCCATCTAC,0.963 RPM ratio (pull-down/input)
14,GATGATTGTTCTCCCAGCTGATGAATTACTTTCTTCGAGTAAACAAATTTTCCTAATCTTTCTGTTCAAGCGCCATCTAC,0.388 RPM ratio (pull-down/input)
15,GATGATTGTTCTCCCAGCTGATGAATTATGAATTTCGAGTAAACAAATTTTCCTAATCTTTCTGTTCAAGCGCCATCTAC,1.57 RPM ratio (pull-down/input)
16,GATGATTGTTCTCCCAGCTGATGAATTGCATGTGTCGAGTAAACAAATTTTCCTAATCTTTCTGTTCAAGCGCCATCTAC,2.29 RPM ratio (pull-down/input)
